# Results taken from the supplement of paper PMC6555819.
# Key:
# Assay in all cases: PBM binding z-score (relative to random genomic background probes); higher = stronger binding; sequences stand for … in GC…GCGATTGACAGCGTAGAATGAAGG
# [1] = system: FXR:RXRa (NR concentration 270 nM, RXRa partner concentration 90 nM)
# In short: (§1)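 Ligand-free nuclear receptor dimers were bound for 1 h to custom Agilent 4×180K protein-binding microarrays. Detection used antibodies against each partner (one per run). Binding z-scores rest on regression-normalized fluorescence, with random background probes as the reference.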
# [2] = system: LXRa:RXRa (NR concentration 270 nM, RXRa partner concentration 90 nM)
# In short: as §1
# [3] = system: LXRa homodimer (NR concentration 270 nM)
# In short: as §1
# [4] = system: LXRb:RXRa (NR concentration 270 nM, RXRa partner concentration 90 nM)
# In short: as §1
# [5] = system: LXRb homodimer (NR concentration 270 nM)
# In short: as §1
# [6] = system: PPARa:RXRa (NR concentration 270 nM, RXRa partner concentration 90 nM)
# In short: as §1
# [7] = system: PPARg:RXRa (NR concentration 180 nM, RXRa partner concentration 90 nM)
# In short: as §1
# [8] = system: PPARg:RXRa 270nM:90nM, anti-RXR (NR concentration 270 nM, RXRa partner concentration 90 nM)
# In short: as §1
# [9] = system: PPARg:RXRa 30nM:10nM, anti-RXR (NR concentration 30 nM, RXRa partner concentration 10 nM)
# In short: as §1
# [10] = system: PPARg:RXRa 90nM:30nM, anti-RXR (NR concentration 90 nM, RXRa partner concentration 30 nM)
# In short: as §1
# [11] = system: PPARg:RXRa DBDmut IVT, anti-RXR (DBD mutation: RXRa K156A/R161A, NR concentration 270 nM, RXRa partner concentration 90 nM)
# In short: as §1
# [12] = system: PPARg:RXRa IVT, anti-PPARg (NR concentration 270 nM, RXRa partner concentration 90 nM)
# In short: as §1
# [13] = system: PPARg DBDmut:RXRa IVT, anti-PPARg (DBD mutation: PPARg1 K132A/R137A, NR concentration 270 nM, RXRa partner concentration 90 nM)
# In short: as §1
# [14] = system: PPARg DBDmut IVT, anti-PPARg (DBD mutation: PPARg1 K132A/R137A, NR concentration 270 nM)
# In short: as §1
# [15] = system: PPARg homodimer (NR concentration 180 nM)
# In short: as §1
# [16] = system: PXR:RXRa (NR concentration 270 nM, RXRa partner concentration 90 nM)
# In short: as §1
# [17] = system: PXR homodimer (NR concentration 270 nM)
# In short: as §1
# [18] = system: RARa:RXR (NR concentration 270 nM, RXRa partner concentration 90 nM)
# In short: as §1
# [19] = system: RARa homodimer (NR concentration 270 nM)
# In short: as §1
# [20] = system: RARb:RXRa (NR concentration 270 nM, RXRa partner concentration 90 nM)
# In short: as §1
Sequence,PBM binding z-score [1],PBM binding z-score [2],PBM binding z-score [3],PBM binding z-score [4],PBM binding z-score [5],PBM binding z-score [6],PBM binding z-score [7],PBM binding z-score [8],PBM binding z-score [9],PBM binding z-score [10],PBM binding z-score [11],PBM binding z-score [12],PBM binding z-score [13],PBM binding z-score [14],PBM binding z-score [15],PBM binding z-score [16],PBM binding z-score [17],PBM binding z-score [18],PBM binding z-score [19],PBM binding z-score [20]
GCTATTAGTTGATAGGGCAACCGAATGATTCTCG,0.0649,-0.305,-0.0602,-0.111,-0.693,0.29,0.713,1.48,0.376,0.928,0.375,0.394,-0.22,-0.757,0.294,-0.353,-0.032,0.0949,0.352,0.561
ACAGCCAGGTGAGTGAAGGTAACTCAGCTGGACG,0.0409,-0.362,-0.936,-0.925,-1.03,-0.248,0.164,-0.463,-0.822,-0.5,0.411,0.424,-0.718,-0.566,-0.774,-0.607,-0.722,-0.11,-0.431,0.179
CGAACTAGGTCATTGACAGGACGGTGAATAGTAA,4.57,2.37,0.115,1.47,-0.0948,4.67,7.41,6.31,3.36,5.61,8.29,8.22,1.89,0.528,0.985,1.12,-0.168,1.81,0.0523,3.63
CATACAGGGGCAGCTAGGCCAGAGTAGGGACGGC,-0.362,-0.459,-0.661,-0.557,-0.608,-0.483,0.23,-0.457,-0.311,-0.744,-0.41,0.399,-0.422,-0.72,-0.555,-0.802,-0.878,-0.828,0.188,1.17
TAGCCTAGGTCATGCGGGCCACTATAGTGTCGGC,4.19,3.36,0.309,1.86,-0.164,3.55,2.41,2.65,0.295,1.5,1.87,3.38,-0.194,0.594,1.72,1.69,-0.634,2.72,0.388,3.69
GCATATAGGTGATACAAGGTGAAAGTCCGATTGT,1.98,0.421,-0.185,0.234,-0.213,2.26,1.73,2.17,0.808,1.33,5.22,4.28,0.633,0.787,0.568,0.71,-0.00117,1.11,0.474,0.893
TGTCAAAGTTCAACGGTAACGTAAGTATCCACAC,6.73,5.85,4.19,3.92,1.33,5.05,8.27,7.38,5.3,6.83,0.0114,4.34,1.07,1.67,3.02,4.77,3.78,4.08,1.62,5.03
ATCTCTAGGTAAAGAAAGTTCAGTGAATGCAAAT,0.762,4.7,1.94,1.58,0.904,1.38,0.409,0.933,0.542,0.768,2,1.69,1.32,0.83,1.41,2.68,1.68,1.42,1.41,1.82
CCTTACGGGTCACTACAGGTTATAGCATCGGAGT,4.92,8,2.22,6.14,0.211,4.69,3.41,3.84,1.46,2.62,2.72,3.21,0.858,0.751,1.99,4.52,0.327,4.47,1.02,3.91
AGCTCTAGGTAACAAGTTCAGTGAAAGAGAGGAC,0.5,0.614,0.194,0.684,0.134,1.53,1.33,1.92,0.448,1.34,3.82,2.13,0.734,0.272,0.839,1.63,1.98,0.544,0.529,1.64
CCAGACAGGTGTAAGGTAACTCAGTCTGGTACGC,-0.0338,-0.35,-0.126,-0.421,-0.449,0.0692,0.41,0.842,-0.246,0.409,-0.423,-0.31,-0.287,-0.728,0.365,-0.318,-0.0688,-0.0779,-0.14,-0.403
ATCTCTAGGTAACAAGTCCAGTGAAAGAGAGGAC,0.652,0.256,0.362,0.148,0.685,0.632,1.2,1.71,0.317,1.45,3.01,2.6,0.767,1.29,0.367,0.433,0.215,0.195,0.924,0.473
CCTAGCAGGCCAAGCTGGGTCACTCAAGGCTTGA,1.55,0.966,-0.429,0.821,-1.36,1.82,-0.199,0.0206,-0.847,-0.107,1.17,0.818,-0.82,-1.65,0.234,0.605,-0.579,1.29,-0.984,1.7
